Here are results for 60 molecules from PubChem BioAssay AID624330 (Southern Research Specialized Biocontainment Screening …, 2012).

Out of some 340,000 compounds screened, about 2,100 (0.62%) were called active.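 Rule for the calls: active = first-screen hits whose inhibition reached a set limit at any dose in the follow-up dose series; inconclusive = inhibition above the set first-screen limit but never retested; inactive = the rest.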 A selection follows. Measured potencies and affinities stand elsewhere.

For this experiment, the target named is Rac GTPase-activating protein 1 (Homo sapiens) (UniProt Q9H0H5). Description: blockers of MgcRacGAP-driven Rac1 GTP hydrolysis – biochemical, ADP Hunter fluorescence, primary and confirmatory, confirmation (AID 624330).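 Note: fluorescence reports GDP produced by GAP-driven GTP hydrolysis.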 Particulars: MgcRacGAP-stimulated Rac1 GTP hydrolysis, at 30 µM, active compounds read high, GST-tagged Rac1 F28L mutant substrate.
Chain of Rac GTPase-activating protein 1 (Homo sapiens) (Q9H0H5 whole entry, looked up): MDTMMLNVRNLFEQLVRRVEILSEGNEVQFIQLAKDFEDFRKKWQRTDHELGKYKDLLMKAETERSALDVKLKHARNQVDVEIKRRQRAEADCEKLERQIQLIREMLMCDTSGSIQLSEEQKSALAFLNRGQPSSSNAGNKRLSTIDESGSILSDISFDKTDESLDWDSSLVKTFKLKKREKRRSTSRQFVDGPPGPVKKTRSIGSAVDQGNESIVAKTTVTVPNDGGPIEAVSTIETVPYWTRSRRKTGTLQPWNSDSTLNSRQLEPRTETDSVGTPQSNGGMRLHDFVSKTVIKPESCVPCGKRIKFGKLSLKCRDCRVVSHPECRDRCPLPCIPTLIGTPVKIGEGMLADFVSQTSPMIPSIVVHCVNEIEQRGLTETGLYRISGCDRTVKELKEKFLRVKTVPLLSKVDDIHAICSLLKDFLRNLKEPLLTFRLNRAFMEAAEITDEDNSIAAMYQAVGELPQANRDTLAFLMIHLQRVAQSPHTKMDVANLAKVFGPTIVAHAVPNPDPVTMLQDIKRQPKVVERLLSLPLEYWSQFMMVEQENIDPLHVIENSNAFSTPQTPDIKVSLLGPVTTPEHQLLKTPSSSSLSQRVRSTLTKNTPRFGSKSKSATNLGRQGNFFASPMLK
In the case of `CC(=O)Nc1ccc(NC(=O)C(C)Oc2ccc(Cl)cc2Cl)cc1` (stereo not given), the inhibition was 1.91% (inactive).

For the molecule `CC(Oc1ccc(Cl)cc1Cl)C(=O)Nc1cccc(O)c1` (stereo not given), the inhibition is 9.91% (inactive). As for `O=C(COC(=O)c1ccc2c(c1)OCO2)Nc1ccccc1`, the figure is 4.56% (inactive). For `CCN(CC)c1ccc(NC(=O)c2ccc3c(c2)OCO3)c(C)c1` the value was 24.3% (inactive); for `O=C(O)[C@H]1CCCC[C@H]1C(=O)Nc1ccc(S(=O)(=O)N2CCOCC2)cc1`, 4.65% (inactive). For `O=C(O)C1CCCCC1C(=O)Nc1ccc(S(=O)(=O)N2CCCC2)cc1` (stereo not given) the value was 6.7% (inactive); for `CC(=O)Nc1ccc(C(=O)Nc2ccc(S(=O)(=O)N3CCOCC3)cc2)cc1`, -2.26% (inactive). Consider `NC(=O)c1ccc(NC(=O)COC(=O)c2ccc3c(c2)OCO3)cc1`, for which the inhibition is 2.24% (inactive). For `CCC(=O)Nc1ccc(NC(=O)c2ccc3c(c2)OCO3)cc1`, the inhibition was 11.5% (inactive). Regarding `O=C(Nc1ccc(S(=O)(=O)N2CCOCC2)cc1)c1ccc(S(=O)(=O)N2CCOCC2)cc1`, the inhibition was 0.49% (inactive). `CCC[C@@H](CN1CCC[C@H]1CN1C(N)=NC[C@@H]1Cc1ccccc1)N1C[C@@H]([C@H](C)CC)N(CCCC2CCCC2)C1=N`: the inhibition is 12.3% (inactive). As for `COc1ccccc1CNC(=O)COC(=O)Cc1c[nH]c2ccccc12`, the figure is 4.99% (inactive). Consider `CC1CCCC(C)N1CCCNC(=O)CN1C(=O)c2cccnc2Oc2ccc(Cl)cc21` (stereo not given), for which the inhibition is 6.32% (inactive).

`CCC(C)N1CCCCC1C(=O)Nc1c(C)cc(C)cc1C` (stereo not given): the inhibition was 2.22% (inactive). For `CCc1ccc(NC(=O)CCc2nc3ccccc3[nH]2)cc1` the value was 10.8% (inactive). As for `COc1ccc(Br)cc1CNc1ccc(S(N)(=O)=O)cc1`, the inhibition is 0.46% (inactive).

On to `COc1ccc(Br)cc1CNc1ccccc1`, for which the inhibition is 26% (inactive).

Regarding `CC(C)n1c(SCC(=O)Nc2nncs2)nnc1C1CC1`, the inhibition is 4.43% (inactive). As for `NC(=O)C[C@H](NC(=O)c1ccc(Cl)cc1)C(=O)OCc1ccccc1`, the figure is 8.75% (inactive); as for `COc1cccc(NC(=O)C(=O)c2cn(CC(=O)N3CCCC3)c3ccccc23)c1`, 10% (inactive); as for `CCN=c1scc(-c2ccco2)n1/N=C/c1ccc(O)cc1`, 13.7% (inactive). As for `CC(C)n1c(-c2ccco2)csc1=Nc1cccnc1`, the figure is 11.3% (inactive); as for `COCCN=c1scc(-c2ccco2)n1/N=C/c1ccc(O)c(O)c1O`, -21.8% (inactive); as for `CCN=c1scc(-c2ccc(F)cc2)n1/N=C/c1ccccn1`, 9.08% (inactive).

Turning to `C=CCN=c1scc(-c2ccco2)n1/N=C/c1ccc(O)c(O)c1O`, the inhibition was -25.9% (inactive). As for `CCN=c1scc(-c2ccco2)n1/N=C/c1ccc(OC)c(O)c1`, the figure is 28% (inactive); as for `CN=c1scc(-c2ccccc2F)n1/N=C/c1ccc(O)c(O)c1O`, -8.6% (inactive). For `COc1ccc(O)c(/C=N/n2c(-c3ccco3)csc2=Nc2cccnc2)c1` the value was 14.5% (inactive). Take `CCCCc1ncc(CN2CCC(n3nccc3NC(=O)C(OC)c3ccccc3)CC2)[nH]1` (stereo not given): the inhibition is 8.08% (inactive). As for `O=C(CN1CCN(Cc2ccccc2)C1=O)NCc1ccc(Cl)cc1`, the figure is 3.73% (inactive). As for `NC(=O)COc1ccc(C(=O)NCC2(N3CCOCC3)CCCCC2)cc1`, the figure is 4.65% (inactive); as for `Cc1ccc([C@H]2C[C@@H](O)[C@H](n3cc(COC(=O)c4ccccc4)nn3)CN2Cc2cccs2)cc1`, -0.67% (inactive); as for `COc1ccccc1NC(=O)c1ccc(NC(=O)COC(=O)c2cncc(Br)c2)cc1`, 5.46% (inactive).

`CC(C)CC1C(C#N)=C(N)OC2=C1C(=O)CC(c1ccccc1)C2` (stereo not given): the inhibition was -2.75% (inactive).

Take `COc1ccc(CCn2c(-c3cc([N+](=O)[O-])cc([N+](=O)[O-])c3)nc3nc4ccccc4nc32)cc1`: the inhibition was 4.41% (inactive).

Turning to `CN(Cc1cnccn1)C(=O)C1CCC(=O)N(CCc2ccc(Cl)cc2)C1` (stereo not given), the inhibition was 8.49% (inactive). As for `COC(=O)c1ccc(OCC(O)CN2CCOCC2)cc1` (stereo not given), the figure is -9.81% (inactive); as for `COc1ccc(CCNC(=O)N2CCOCC2)cc1`, 14.2% (inactive). As for `CN1CCN(NC(=O)NC2CCCCC2)CC1`, the figure is 2.74% (inactive); as for `COc1cc(NC(=O)c2cccs2)ccc1NC(=O)Cc1ccccc1`, 4.97% (inactive); as for `N#Cc1cccc(NC(=O)CNc2cccc(S(=O)(=O)N3CCCC3)c2)c1`, -1.55% (inactive). For `O=C(Nc1cccc(S(=O)(=O)N2CCOCC2)c1)c1c2c(nc3ccccc13)CCC2` the value was 11.9% (inactive); for `COC(c1ccccc1)c1nnc(CCC(=O)NCc2ccc3ncccc3c2)o1` (stereo not given), 9.84% (inactive); for `CCCN1CNC(=S)N(c2ccc(C)cc2C)C1`, 16.6% (inactive).

As to `CC(C)N(Cc1cc2ccccc2[nH]c1=O)C(=O)C(C)(C)C`, the inhibition was -1.34% (inactive). As for `CCOC(=O)C(Sc1cc(C)nc(N)n1)C(C)=O` (stereo not given), the figure is 0.9% (inactive); as for `CCc1c(C)nc(N)nc1Cl`, -2.74% (inactive); as for `COc1cc2c(cc1OC)C(c1ccccc1)=NCC2`, 3.03% (inactive). With `COc1cc2c(cc1OC)C(C)=NCC2`, the inhibition was 5.87% (inactive). For `Cc1cc(OCC(=O)OCC(=O)Nc2cc(S(=O)(=O)N3CCOCC3)ccc2Cl)ccc1Cl` the value was 2.85% (inactive).

Turning to `CCOC(=O)CN1C(=N)N(c2nc(NC(C)C)nc(NC(C)C)n2)CC1=O`, the inhibition was 7% (inactive). Consider `CCOC(=O)Cc1csc(NC(=O)CSc2nnnn2-c2ccc(CC)cc2)n1`, for which the inhibition is 8.91% (inactive). For `Cc1ccc(NC(=O)CCNC(=O)c2ccccc2Cl)cc1S(=O)(=O)N(C)C` the value was 2.79% (inactive); for `Cc1ccc(NC(=O)CCNC(=O)Nc2ccccc2)cc1S(=O)(=O)N(C)C`, 2.28% (inactive); for `CCN1/C(=N\N)c2cccc3cccc1c23`, 13.1% (inactive). As for `CN1C(=O)N(C)c2cccc3cccc1c23`, the figure is 6.07% (inactive); as for `Cc1oc(-c2cccc(F)c2)nc1CN1CCCN(C(=O)c2ccco2)CC1`, 9.79% (inactive).

`CCCCn1c(N)c(N(Cc2ccccc2OC)C(=O)C(C)Oc2ccc(Cl)cc2)c(=O)[nH]c1=O` (stereo not given): the inhibition is 3.24% (inactive). For `Cc1ccc(S(=O)(=O)N(C)Cc2ccc(C(=O)NN=C(CC(C)C)CC(C)C)cc2)cc1` the value was 7.07% (inactive); for `CCn1cnc2c(Nc3cccc(Cl)c3)nc(C#N)nc21`, 12.9% (inactive).

One may read the inhibition as the drop in the measured response relative to a control, in per cent.
